Test results: PubChem BioAssay (Tox21)
Results filed as inconclusive are left out. Calls of active or inactive are those of the source. Unless noted, the call rests on the fitted dose curve.

Experiments:
[1] = Nuclear factor erythroid 2-related factor 2/antioxidant responsive element (Nrf2/ARE) small molecule agonists: qHTS cell viability counter screen in human keratinocytes (AID 1919968; active means well fitted curve in the direction sought with a large enough effect in the repeat runs; an effect the other way counts as inactive or inconclusive; further: nearly all actives have a fitted effect of over 55% in size)
Procedure, shortened: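 Viability counter-screen: KeratinoSens reporter cells, DMSO-delivered compounds, 23 h at 37 C, CellTiter-Fluor fluorescence.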

[2] = Nuclear factor erythroid 2-related factor 2/antioxidant responsive element (Nrf2/ARE) small molecule agonists: luciferase reporter gene qHTS assay in human keratinocytes (AID 1919969); further: nearly all actives have a fitted effect of over 35% in size; further: potency means the concentration at half of the fitted maximal effect
[3] = target: Gonadotropin-releasing hormone receptor (Homo sapiens) (UniProt P30968); test: Human gonadotropin-releasing hormone receptor (GnRHR) small molecule agonists, calcium flux assay in GnRHR-HEK293 cells (AID 1920063); further: nearly all actives have a fitted effect of over 35% in size; further: potency means the concentration at half of the fitted maximal effect
Procedure, shortened: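 Tox21-format agonist screen using human GnRHR-expressing HEK293 cells and a fluorescent calcium dye; kinetic 3-min fluorescence reading after compound addition, 15-point concentration series run in triplicate.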

[4] = target: KiSS-1 receptor (Homo sapiens) (UniProt Q969F8); test: Human kisspeptin (KISS1R) small molecule agonists, calcium flux assay in KISS1R-HEK293 cells (AID 1920064; active means well fitted curve in the direction sought with a large enough effect in the repeat runs; an effect the other way counts as inactive or inconclusive; further: potency means the concentration at half of the fitted maximal effect)
Procedure, shortened: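 Intracellular calcium mobilization in KISS1R-HEK293 cells was recorded by fluorescence (Ex/Em 480/540) for 3 min following compound addition to cells pre-loaded 1 h with calcium dye.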

[5] = G protein-coupled receptor (GPCR) small molecule agonists, calcium flux assay: HEK293 wild type cell line counter screen (AID 1920065)
Procedure, shortened: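 In this agonist-mode screen, ATP is the positive control and DMSO the vehicle. Cells grow 18 h before a 1 h dye incubation at 37 C; signal is taken at Ex/Em 480/540 over 3 min.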

[6] = target: 5-hydroxytryptamine receptor 2A (Homo sapiens) (UniProt P28223); test: 5-hydroxytryptamine receptor 2A (HTR2A) small molecule antagonists, cell-based qHTS assay (AID 1963586); further: nearly all actives have a fitted effect of over 45% in size
Procedure, shortened: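 Antagonist-mode intracellular calcium assay: DOI (4 nM) added after 5 min compound pre-incubation at room temperature to dye-loaded HTR2A-CHO cells. Fluorescence followed for 3 min, sampled every second.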

[7] = target: 5-hydroxytryptamine receptor 2A (Homo sapiens) (UniProt P28223); test: 5-hydroxytryptamine receptor 2A (HTR2A) small molecule agonists, cell-based qHTS assay (AID 1963587); further: nearly all actives have a fitted effect of over 30% in size; further: potency means the concentration at half of the fitted maximal effect
Procedure, shortened: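 Kinetic calcium-flux fluorescence (2 min, 1 sec intervals) after compound addition in agonist mode. HTR2A-CHO cells were cultured 18 h, then dye-loaded 1 h at 37 C.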

[8] = target: Muscarinic acetylcholine receptor M1 (Homo sapiens) (UniProt P11229); test: Cholinergic receptor muscarinic 1 (CHRM1) small molecule antagonists, cell-based qHTS assay (AID 1963588); further: nearly all actives have a fitted effect of over 40% in size; further: potency means the concentration at half of the fitted maximal effect
Procedure, shortened: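 CHRM1-CHO calcium-flux assay, antagonist mode. Cells were seeded 18 h, dye-loaded 1 h at 37 C and given compound for 5 min at RT, then acetylcholine was added at 50nM. FDSS fluorescence was read 3 min; 15 concentrations, three runs.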

[9] = target: Muscarinic acetylcholine receptor M1 (Homo sapiens) (UniProt P11229); test: Cholinergic receptor muscarinic 1 (CHRM1) small molecule agonists, cell-based qHTS assay (AID 1963589); further: nearly all actives have a fitted effect of over 35% in size; further: potency means the concentration at half of the fitted maximal effect
Procedure, shortened: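 Stable CHRM1-CHO cells (human receptor) were incubated 18 h, dye-loaded for 1 h at 37 C and exposed to test compounds for agonist activity, with calcium-dependent fluorescence followed kinetically.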

[10] = target: Beta-2 adrenergic receptor (Homo sapiens) (UniProt P07550); test: Adrenergic beta2 receptor (ADRB2) small molecule antagonists, cell-based qHTS assay (AID 1963592); further: series mostly up to about 92 µM; nearly all actives have a fitted effect of over 50% in size
Procedure, shortened: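 Cells (CHO, stable ADRB2 overexpression) incubated 18-20hr at 37C; compounds added from DMSO; agonist mix (1nM isoproterenol, 100uM IBMX, 25uM Ro-20-1724) added; 0.5hr RT; d2-cAMP and anti-cAMP-cryptate added; 1hr RT; 665/615 nm read.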

[11] = target: D(2) dopamine receptor (Homo sapiens) (UniProt P14416); test: Dopamine D2 receptor (DRD2) small molecule agonists, cell-based qHTS assay (AID 1963594); further: nearly all actives have a fitted effect of over 35% in size
Procedure, shortened: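 cAMP accumulation in DRD2-HEK293 cells measured by HTRF after 1 h detection; compounds added 10 min before NKH477 (200nM […]) forskolin-analogue stimulation, 30 min at room temperature, with Ro20-1724 present at 0.1 mM final.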

[12] = target: D(2) dopamine receptor (Homo sapiens) (UniProt P14416); test: Dopamine D2 receptor (DRD2) small molecule antagonists, cell-based qHTS assay (AID 1963595; active means well fitted inhibition curve with a large enough effect in the signal ratio in the repeat runs, with a control signal flat; the % refers to the signal ratio)
Procedure, shortened: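 DRD2-HEK293; 0.1 mM Ro20-1724; cpd 10 min RT; NKH477 200 nM + quinpirole 12 nM, 30 min RT; HTRF cAMP (cAMP-d2/anti-cAMP cryptate), 665/620 nm ratio after 1 h.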

[13] = p53 small molecule agonists, cell-based qHTS assay with rat liver microsomes: qHTS cell viability counter screen (AID 1963580); further: nearly all actives have a fitted effect of over 45% in size
Procedure, shortened: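 Intracellular ATP, by CellTiter-Glo luminescence, defines viability. HCT-116 p53RE-bla cells, 4,000 per well, were compound-treated in the presence of rat liver microsomes and NADPH for 16 h at 37 C.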

[14] = p53 small molecule agonists, cell-based qHTS assay: qHTS cell viability counter screen (AID 1963581); further: nearly all actives have a fitted effect of over 45% in size
Procedure, shortened: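 Compounds are pinned onto HCT-116 p53RE-bla cells and left 16 h at 37 C. Following the reporter FRET read, ATP is quantified by CellTiter-Glo luminescence after 30 min at room temperature.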

[15] = cAMP Responsive Elements (CRE) small molecule agonists, cell-based qHTS assay (AID 1963590)
Procedure, shortened: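 FRET-based beta-lactamase readout (LiveBLAzer B/G, 2 h RT) quantified CRE activation in HEK 293T CRE-bla cells after 3 h treatment with DMSO-dissolved compounds.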

[16] = cAMP Responsive Elements (CRE) small molecule antagonists, cell-based qHTS assay (AID 1963591; active means well fitted inhibition curve with a large enough effect in the signal ratio in the repeat runs, not every such curve was filed as active; the % refers to the signal ratio)
Procedure, shortened: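 qHTS in CRE-bla HEK 293T cells: compound in DMSO, then 0.25 uM NKH477 (final), 3 h at 37 °C/5% CO2; beta-lactamase FRET read-out after 2 h substrate incubation.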

[17] = p53 small molecule agonists, cell-based qHTS assay (AID 1963582; active means well fitted activation curve with a large enough effect in the signal ratio in the repeat runs, not every such curve was filed as active; the % refers to the signal ratio)
Procedure, shortened: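 Agonist activity was scored from beta-lactamase FRET fluorescence in p53RE-bla cells treated 16 h at 37 C with compounds in DMSO, substrate incubation being 2 h at room temperature.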

[18] = target: Beta-2 adrenergic receptor (Homo sapiens) (UniProt P07550); test: Adrenergic beta2 receptor (ADRB2) small molecule agonists, cell-based qHTS assay (AID 1963593);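 further: CHO cells stably overexpressing human ADRB2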
Procedure, shortened: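 CHO cells stably over-expressing ADRB2 were plated overnight at 37C, then dosed with compounds plus a stimulation mix containing 100uM IBMX and 25uM Ro-20-1724 for 0.5hr at room temperature. cAMP was measured by HTRF competition, 1hr.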

[19] = p53 small molecule agonists, cell-based qHTS assay with rat liver microsomes (AID 1963578)
Procedure, shortened: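 Read-out is beta-lactamase reporter fluorescence (LiveBLAzer, 2 h, room temperature, dark) in p53RE-bla cells treated 16 h at 37 C with compound, rat liver microsomes and NADPH, both 0.5 mg/mL final.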

[20] = p53 small molecule agonists, cell-based qHTS assay with human liver microsomes: qHTS cell viability counter screen (AID 1963579); further: nearly all actives have a fitted effect of over 45% in size
Procedure, shortened: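 Cells carrying the p53 response-element beta-lactamase reporter are treated for 16 h at 37 C with test compounds in the presence of human liver microsomes and NADPH (both 0.5 mg/mL final); ATP-based CellTiter-Glo luminescence then reports viability.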

Measured: Potency

Chain of Gonadotropin-releasing hormone receptor (Homo sapiens) (P30968 whole entry, looked up): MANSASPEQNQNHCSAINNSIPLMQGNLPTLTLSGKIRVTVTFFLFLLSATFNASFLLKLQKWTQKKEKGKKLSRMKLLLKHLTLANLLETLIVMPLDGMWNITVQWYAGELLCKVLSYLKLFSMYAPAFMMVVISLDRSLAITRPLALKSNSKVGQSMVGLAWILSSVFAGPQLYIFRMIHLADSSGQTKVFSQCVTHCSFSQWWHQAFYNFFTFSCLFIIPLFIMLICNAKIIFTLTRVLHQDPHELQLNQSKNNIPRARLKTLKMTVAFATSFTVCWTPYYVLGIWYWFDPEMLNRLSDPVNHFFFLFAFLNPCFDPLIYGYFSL
Chain of Beta-2 adrenergic receptor (Homo sapiens) (P07550 whole entry, looked up): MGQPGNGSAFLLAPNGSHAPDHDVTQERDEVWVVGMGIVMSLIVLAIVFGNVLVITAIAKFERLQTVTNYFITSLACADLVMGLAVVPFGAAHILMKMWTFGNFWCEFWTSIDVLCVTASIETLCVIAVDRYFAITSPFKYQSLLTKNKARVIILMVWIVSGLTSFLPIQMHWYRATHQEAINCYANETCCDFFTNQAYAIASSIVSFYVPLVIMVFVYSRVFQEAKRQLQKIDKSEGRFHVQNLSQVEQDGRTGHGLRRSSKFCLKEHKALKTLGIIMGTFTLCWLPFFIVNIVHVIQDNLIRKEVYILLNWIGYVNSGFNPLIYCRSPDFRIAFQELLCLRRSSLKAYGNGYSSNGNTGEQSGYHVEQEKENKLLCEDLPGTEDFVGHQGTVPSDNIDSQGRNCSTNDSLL
Chain of D(2) dopamine receptor (Homo sapiens) (P14416 whole entry, looked up): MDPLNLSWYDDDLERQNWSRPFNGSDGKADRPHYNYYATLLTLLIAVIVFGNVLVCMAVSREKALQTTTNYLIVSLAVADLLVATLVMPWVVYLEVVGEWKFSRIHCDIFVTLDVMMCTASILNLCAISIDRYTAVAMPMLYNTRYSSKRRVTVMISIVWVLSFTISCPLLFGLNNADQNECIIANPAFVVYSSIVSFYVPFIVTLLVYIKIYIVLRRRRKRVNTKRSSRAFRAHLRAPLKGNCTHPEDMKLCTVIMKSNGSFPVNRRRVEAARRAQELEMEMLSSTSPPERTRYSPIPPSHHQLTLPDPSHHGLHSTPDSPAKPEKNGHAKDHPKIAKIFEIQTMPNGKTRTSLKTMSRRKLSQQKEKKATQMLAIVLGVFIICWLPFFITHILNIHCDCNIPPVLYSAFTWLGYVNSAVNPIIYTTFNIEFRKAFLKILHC
Chain of KiSS-1 receptor (Homo sapiens) (Q969F8 whole entry, looked up): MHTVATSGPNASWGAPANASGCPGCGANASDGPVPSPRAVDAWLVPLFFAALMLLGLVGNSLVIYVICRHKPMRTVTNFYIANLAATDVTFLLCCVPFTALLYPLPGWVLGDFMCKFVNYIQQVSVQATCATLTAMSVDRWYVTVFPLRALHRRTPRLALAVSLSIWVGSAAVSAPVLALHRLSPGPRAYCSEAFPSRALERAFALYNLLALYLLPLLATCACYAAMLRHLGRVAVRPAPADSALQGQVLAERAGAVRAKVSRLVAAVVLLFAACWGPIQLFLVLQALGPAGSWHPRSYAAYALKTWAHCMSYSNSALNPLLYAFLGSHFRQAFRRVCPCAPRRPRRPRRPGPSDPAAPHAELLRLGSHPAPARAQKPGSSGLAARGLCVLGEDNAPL
Chain of Muscarinic acetylcholine receptor M1 (Homo sapiens) (P11229 whole entry, looked up): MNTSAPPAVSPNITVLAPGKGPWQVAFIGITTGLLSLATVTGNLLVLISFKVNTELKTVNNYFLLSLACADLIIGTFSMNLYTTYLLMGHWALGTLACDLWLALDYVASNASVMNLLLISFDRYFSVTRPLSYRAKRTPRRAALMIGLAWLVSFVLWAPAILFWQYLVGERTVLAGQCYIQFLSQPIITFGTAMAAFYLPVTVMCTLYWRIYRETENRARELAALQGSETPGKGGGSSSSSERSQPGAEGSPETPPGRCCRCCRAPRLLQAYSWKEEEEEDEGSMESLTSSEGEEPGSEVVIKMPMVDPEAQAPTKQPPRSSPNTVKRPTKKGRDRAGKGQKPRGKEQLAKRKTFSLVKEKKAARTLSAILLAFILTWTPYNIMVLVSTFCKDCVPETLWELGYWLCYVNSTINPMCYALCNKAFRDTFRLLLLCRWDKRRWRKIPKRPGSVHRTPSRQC
Chain of 5-hydroxytryptamine receptor 2A (Homo sapiens) (P28223 whole entry, looked up): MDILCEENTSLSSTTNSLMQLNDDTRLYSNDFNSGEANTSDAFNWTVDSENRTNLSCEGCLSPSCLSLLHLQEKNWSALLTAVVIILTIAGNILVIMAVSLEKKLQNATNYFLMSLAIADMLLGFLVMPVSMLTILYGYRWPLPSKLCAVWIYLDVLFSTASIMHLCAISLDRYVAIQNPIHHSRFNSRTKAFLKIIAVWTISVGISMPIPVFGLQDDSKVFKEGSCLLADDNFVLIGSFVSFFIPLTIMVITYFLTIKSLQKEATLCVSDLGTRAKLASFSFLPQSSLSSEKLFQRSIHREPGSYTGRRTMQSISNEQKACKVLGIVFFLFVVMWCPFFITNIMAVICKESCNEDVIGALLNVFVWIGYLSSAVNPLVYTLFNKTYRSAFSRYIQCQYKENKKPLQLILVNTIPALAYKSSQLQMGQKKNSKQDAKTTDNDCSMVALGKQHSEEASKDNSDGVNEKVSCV

CC/C=C\C/C=C\C/C=C\CCCCCCCC(=O)OCC
active: [2] 70.1 µM
not listed: [13] | [14] | [15] | [16] | [17] | [18] | [19] | [20]
inactive: all other assays above

COc1cc(C(C)=O)ccc1OCCCN1CCC(c2noc3cc(F)ccc23)CC1
active: [8] 3.65 µM
not listed: [6] | [7] | [10] | [12] | [17] | [18] | [19] | [20]
inactive: all other assays above

CC(C)NC[C@@H](O)COc1ccc(CC(N)=O)cc1
inactive: [1] | [2] | [3] | [4] | [5] | [17] | [15] | [16] | [11] | [12]

c1ccccc1
not listed: [6] | [13] | [14] | [17] | [18] | [19] | [20]
inactive: all other assays above

CCCCC(CC)CNCC(CC)CCCC (centres undefined)
not listed: [6] | [11] | [13] | [17] | [19] | [20]
inactive: all other assays above

CC(=O)NCCCS(=O)(=O)O
active: [3] 15 µM | [4] 11.9 µM | [7] 18.9 µM | [9] 23.8 µM
not listed: [5] | [6] | [18]
inactive: all other assays above

[Ca+2]
not listed: [5] | [6] | [10] | [13] | [17] | [19]
inactive: all other assays above

Cc1ccc(C)c([N+](=O)[O-])c1
not listed: [5] | [6] | [13] | [17] | [18] | [19]
inactive: all other assays above

NCCc1ccn[nH]1
not listed: [5] | [6] | [14] | [15] | [17] | [19] | [20]
inactive: all other assays above
